Compounds without any hit were thinned out: in the full panel of roughly 83,000, 20% have a hit.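 Values shown are percent growth following 48 h exposure of cells in 96-well plates to a single concentration of compound; below 10 was considered active.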 The source made the active and inactive calls.
Tested on: MCF7 breast
Experiment: NCI-60 one-dose screen, 48 h (100 = growth as untreated, 0 = no growth, -100 = all killed)
Conditions: 10 µM unless noted
Experimental: Growth inhibition of the MCF7 human tumor cell line is measured as a screen for anti-cancer activity. Cells are grown in 96 well plates and exposed to the test compound for 48 hours. Compounds are tested at a single concentration, which is 10^-5 M for most compounds. The reported endpoint is percent growth (GI% or GIPRCNT), where numbers from 0 - 100% represent growth inhibition, and numbers from -100% - 0 represent cell death. For example, a value of 40 represents 60% growth inhibition. A value of 0 means no net growth occurred over the course of the experiment. A value of -40 indicates 40% of cells at the beginning of the experiment died by the end of the experiment. A value of -100 means all cells are dead at the end of the experiment.
NCI-60 Human Tumor Cell Lines Screen was performed using the standard one-dose NCI protocol, which is described in more detail at https://dtp.cancer.gov/discovery_development/nci-60/default.htm.
Compounds with GIPRCNT values below 10 were considered active. Activity score was based on GIPRCNT using the following formula: […]
Score is 0 for GIPRCNT values of 100 or above, 50 for GIPRCNT values of 0, and 100 for GIPRCNT values of -100.

| Structure (SMILES) | growth |
| --- | --- |
| COc1nc(Nc2cccc(C(F)(F)F)c2)nc(OC)n1 | 97.9% (inactive) |
| CCOc1ccc(NC(=S)N2CCC(CCCC3CCN(C(=S)Nc4ccc(OCC)cc4)CC3)CC2)cc1 | 84.1% (inactive) |
| CC(C)(C)[Si](C)(C)OCC1OC(n2cnc3c(N)ncnc32)CC1OS(C)(=O)=O (stereo not given) | 105% (inactive) |
| Cn1c(=O)c2[nH]c(CC(=O)O)nc2n(C)c1=O | 101% (inactive) |
| CC(C)C1CCC(C)C(O)C1 (stereo not given) | 100% (inactive) |
| CCOC(=O)c1ccc(C(C)(C)C)cc1 | 104% (inactive) |
| N#C/C(=C\c1ccc2c(c1)OCO2)c1ccccc1 | 53% (inactive) |
| CCOC(=O)/C(C#N)=C\c1c[nH]c2ccccc12 | 77% (inactive) |
| Cc1nc(O)cc(=O)[nH]1 | 101% (inactive) |
| CN(C)CCOC(=O)Nc1ccc(Cc2ccc(NC(=O)OCCN(C)C)cc2)cc1 | 44.9% [100 µM] (inactive) |
| CCN(CC)CCN1CNC(=S)NC1 | 98.4% (inactive) |
| Cc1ccccc1CC(N)C(=O)O (stereo not given) | 104% (inactive) |
| C=CCOc1ccc(Cl)cc1Cl | 105% (inactive) |
| O=C(O)Cc1ccc(Cl)cc1 | 99.2% (inactive) |
| Cc1c(Cl)cccc1N=C=S | 97.5% (inactive) |
| NC(CSSCC(N)C(=O)O)C(=O)O (stereo not given) | 20.4% (inactive) |
| O=C(NCc1ccccc1)/C(=C/c1ccccc1)NC(=O)c1ccccc1 | 96.6% (inactive) |
| Cc1ccc(O)c(N)c1 | 99.9% (inactive) |
| O=S(=O)(OCCOS(=O)(=O)c1ccccc1)c1ccccc1 | 88% (inactive) |
| Cc1[nH]c(=S)[nH]c(=O)c1C | 101% (inactive) |

| Structure (SMILES) | growth |
| --- | --- |
| CC1=CC(=Nc2ccc(N(C)C)cc2)C=C(C)C1=O | 77% (inactive) |
| CC(CC(CCC(=O)O)(c1ccccc1)c1ccccc1)N(C)C (stereo not given) | 91.2% (inactive) |
| O=C(OCc1ccccc1)n1nnc2ccccc21 | 97.3% (inactive) |
| CC1(C)OC2C(CO)OC(n3ccc(=O)[nH]c3=O)C2O1 (stereo not given) | 97.7% (inactive) |
| Cc1ccc(C)c2c1CCC2=O | 94.7% (inactive) |
| CCN1CCCC(N2c3ccccc3Sc3ccccc32)C1 (stereo not given) | 105% (inactive) |
| BrCc1cccc(C[P+](c2ccccc2)(c2ccccc2)c2ccccc2)c1 | 53.3% (inactive) |
| O=C(c1ccccc1)c1ccc(-c2ccc(O)cc2)cc1 | 23.3% (inactive) |
| O=CNCCc1ccccc1 | 95.3% (inactive) |
| Nc1ccn(C2OC(CO)C(O)C2F)c(=O)n1 (stereo not given) | 46.7% (inactive) |
| Cc1ccc(S(=O)(=O)NC(=O)NCCSSCCNC(=O)NS(=O)(=O)c2ccc(C)cc2)cc1 | 103% (inactive) |
| C/C=C/C1OCC(CC)C(CCC)O1 (stereo not given) | 95.8% (inactive) |
| C/C(=N\O)c1ccccn1 | 99.9% (inactive) |
| COCC(N)=O | 102% (inactive) |
| O=C(Nc1c(Cl)cc(Cl)cc1Cl)ON=C1CCCCC1 | 102% (inactive) |
| CC(=O)/C(C)=N\OC(=O)Nc1ccccc1 | 93.5% (inactive) |
| C=CCC(O)C=C (stereo not given) | 98.2% (inactive) |
| CCCCCC(=O)OCCC1CCCCC1 | 107% (inactive) |
| O=Cc1ccc(F)cc1 | 92.6% (inactive) |
| COC(=O)C1=C(C)C(=O)CC1 | 97.4% (inactive) |

Reference: PubChem BioAssay (NCI)
